Active and inactive are the calls of the source. Calls follow the shape of the dose curve; as a rule, active = well fitted curve in the direction sought with a large enough effect in the repeat runs; inconclusive = weak or mixed curves; inactive = flat fitted curve, though single readings scatter.

For 40 compounds, outcome results are on record in PubChem BioAssay (Tox21).

The nature of this test: qHTS assay to test for compound auto fluorescence at 535 nm (green) in HEK293 cells (AID 720680). Particulars: green autofluorescence 485/535 nm; series mostly up to 91.3 µM. The source says: U.S. Tox21 Program National Center for Advancing Translational Sciences [NCATS] NIH Chemical Genomics Center [NCGC] U.S. Environmental Protection Agency [EPA] National Institutes of Environmental Health Sciences [NIEHS] National Toxicology Program [NTP] U.S. Food and Drug Administration [FDA] Tox21 Assay Overview: Compound auto fluorescence often interferes with screening of the compound library against various biological targets and signaling pathways. Some of these compounds may have fluorophoric properties. Such properties may interfere with the assay outputs resulting in false positives and/or negatives. To decrease such complications and ensure the compound activities are relevant in terms of biological response, the Tox21 10K compound library was screened for auto fluorescence. From the fluorophores used as reporter signals in our screening assays, the auto fluorescence equivalencies of compounds against three fluorophores have been evaluated: Triamterene, Fluorescein and Rose Bengal sodium for blue, green and red fluorescence, respectively. The fluorescence intensities were measured using Excitation/Emission wavelengths at 405/460nm, 485/535nm and 540/590nm for blue, green and red labels, respectively. This assay includes the green fluorescence data.
Tox21 Assay Protocol Summary: 2,000 HEK293 cells in 5 uL of culture medium containing 10% dialyzed FBS per well were dispensed into black wall/clear bottom 1536-well plates using a Multidrop Combi Dispenser (Thermo Scientific). The assay plates were incubated for 4-5 hr at 37C to allow cell attachment to the well bottom, followed by the transfer of 23 nL compound or DMSO vehicle by a pintool work station (Kalypsys, San Diego, CA). After the assay plates were incubated overnight at 37C and 5% CO2, fluorescence intensities in the assay plates were measured by an Envision (PerkinElmer, Shelton, CT) plate reader using three labels for measuring blue, green and red fluorescence at […] 460, 535 and 590nm respectively.
For orientation: Quantitative high-throughput screening tests each substance at several concentrations.
Consider `CCN(CC)C(C)C(=O)c1ccccc1` (stereo not given), for which the call was inactive. Turning to `N#Cc1ccncc1`, the result was inactive. For `COC(=O)C(C)Oc1ccc(Oc2ccc(Cl)cc2Cl)cc1` (stereo not given) the value was “inactive”; for `COC(=O)COc1ccc(Cl)cc1Cl`, “inactive”; for `OCCBr`, “inactive”. For `CCOC(=O)CP(=O)(OCC)OCC` the value was “inactive”; for `N#CC(O)c1ccccc1` (stereo not given), “inactive”.

Take `N#CC(CCc1ccc(Cl)cc1)(Cn1cncn1)c1ccccc1` (stereo not given): the call was inactive. For `O=CNC(N1CCN(C(NC=O)C(Cl)(Cl)Cl)CC1)C(Cl)(Cl)Cl` (stereo not given), the outcome was inactive. With `CC(=O)CC(c1ccc(Cl)cc1)c1c(O)c2ccccc2oc1=O` (stereo not given), the result was inactive. For `ClC(Cl)C(Cl)Cl` the value was “inactive”. `CC(Cl)(Cl)[N+](=O)[O-]`: the outcome was inactive. In the case of `CC(C)CC#N` it was “inactive”; in that of `C[C@H]1CCC[C@H](O)CCCCCc2cc(O)cc(O)c2C(=O)O1`, “inactive”. For `COc1cc(OC)nc(Oc2cccc(Oc3nc(OC)cc(OC)n3)c2C(=O)O)n1`, the call was inactive. `CCc1cc2c(s1)-n1c(C)nnc1CN=C2c1ccccc1Cl`: the outcome was inactive.

For `CNC(=O)Oc1cccc(C(C)C)c1`, the compound was classed as inactive. On to `CC(=O)C(Cl)Cl`, for which the call was inactive. For `CNC(=O)N(C)c1nc2ccccc2s1` the value was “inactive”. As for `CC1CCCCC1NC(=O)Nc1ccccc1` (stereo not given), the call was inactive.

As for `O=[N+]([O-])c1cccc(O)c1`, the result was inactive. For `CC(CCc1ccccc1)NC(C)C(O)c1ccc(O)cc1` (stereo not given) the value was “inactive”. In the case of `CC(C=O)Cc1ccc2c(c1)OCO2` (stereo not given) it was “inactive”; in that of `CCCSC(=O)N(CCC)CCC`, “inactive”; in that of `CCC#N`, “inactive”. In the case of `O=NN1CCCCC1` it was “inactive”; in that of `CCCSP(=S)(OCC)Oc1ccc(Cl)cc1Cl` (stereo not given), “inactive”; in that of `CNC(=O)Oc1ccc(N(C)C)c(C)c1`, “inactive”.

`O=[N+]([O-])c1ccc2c3c(cccc13)CC2`: the compound was called inactive. In the case of `CCCCOC(=O)[C@@H](C)Oc1ccc(Oc2ccc(C#N)cc2F)cc1` it was “inactive”; in that of `COc1ccc(C(=O)N2CCCC2=O)cc1`, “inactive”. In the case of `CC1(C)COP(Oc2ccccc2)OC1` it was “inactive”.

For the compound `N#CCCC#N`, the outcome was inactive. For `CCSC(=O)N(CC)C1CCCCC1` the value was “inactive”; for `CC1(C)C(=O)NC(=O)NC1=O`, “inactive”. For `CCCCN(CCCCO)N=O` the value was “inactive”; for `C=C(C)CN(CC)c1c([N+](=O)[O-])cc(C(F)(F)F)cc1[N+](=O)[O-]`, “inactive”. In the case of `CC(C)[N+](=O)[O-]`, the compound was classed as inactive. For `O=C(Cc1ccccc1)OCc1ccccc1` the value was “inactive”; for `CC(Oc1ccc(Oc2ncc(C(F)(F)F)cc2Cl)cc1)C(=O)O` (stereo not given), “inactive”.
